Data as given in PubChem BioAssay (NCI).
About 83,000 compounds went through this panel and 20% of them were active in at least one assay; those are over-represented in the sample as a whole.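 Compound tested at a single concentration for 48 hours in 96-well plates; a percent growth value below 10 was scored as active.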 A number with no mark means an inactive call. The source made the active and inactive calls.

Experiments:
Assay in all cases: NCI-60 one-dose screen, 48 h (100 = growth as untreated, 0 = no growth, -100 = all killed)
Conditions in all cases: 10 µM
SK-MEL-2 melanoma = test system: SK-MEL-2 melanoma
EKVX NSCLC = test system: EKVX NSCLC
SN12C renal = test system: SN12C renal
TK-10 renal = test system: TK-10 renal
ACHN renal = test system: ACHN renal
CAKI-1 renal = test system: CAKI-1 renal
A498 renal = test system: A498 renal
CCRF-CEM leukemia = test system: CCRF-CEM leukemia
MOLT-4 leukemia = test system: MOLT-4 leukemia

SMILES | growth (SK-MEL-2 melanoma) | growth (EKVX NSCLC) | growth (SN12C renal) | growth (TK-10 renal) | growth (ACHN renal) | growth (CAKI-1 renal) | growth (A498 renal) | growth (CCRF-CEM leukemia) | growth (MOLT-4 leukemia)
Nc1nc(Nc2ccc(Cl)cc2)n(Cc2cccc(Br)c2)n1 | -74.7% (active) | -4.06% (active) | -28.5% (active) | -3.35% (active) | 1.49% (active) | 3.07% (active) | -49% (active) | 4.65% (active) | 8.42% (active)
CO[C@H]1CSS[C@@H]1Cn1nc(-c2ccc(Oc3ccccc3)cc2)c2c(N)ncnc21 | -34% (active) | 18% | 24.6% | 0.0625% (active) | 10% | 11.3% | 92.8% | -16% (active) | -20.6% (active)
CCOC(=O)C1=C(N)N(c2ccccc2)C2=C(C(=O)CC(C)(C)C2)C1c1ccc(Cl)cc1 (configuration not stated) | 30.2% | 27.7% | 64.2% | 80.4% | 22.3% | 50.2% | 67.2% | 15.4% | 1.54% (active)
Cc1noc2c(Cc3ccccc3)nn(CC(=O)N/N=C/c3ccc(F)cc3)c(=O)c12 | 73.7% | 70.8% | 25.6% | 59.2% | 9.34% (active) | 33.2% | -20% (active) | 100% | 106%
C=CCn1c(SCC(=O)Nc2ccc(C(=O)/C=C/c3ccccc3)cc2)nnc1-c1c[nH]c2ccccc12 | 58.3% | 40.9% | 68.3% | 89.2% | 52.2% | 57.3% | 109% | 55.4% | 33.2%
CN1CCN(c2ccc(C(=O)/C=C/c3cc(C(F)(F)F)ccc3Cl)cc2)CC1 | 65.3% | -91.9% (active) | -90.1% (active) | -94.4% (active) | -96.8% (active) | -95.2% (active) | -49.7% (active) | 2.2% (active) | 2.26% (active)
O=C(CSc1nnc(-c2c[nH]c3ccccc23)n1-c1ccccc1)Nc1ccc(C(=O)/C=C/c2ccc(Cl)cc2)cc1 | 87.6% | 59% | 83% | 91.8% | 68.4% | 68.2% | 90.7% | 83.7% | 58.8%
Nc1nnc(-c2c[nH]c3ncccc23)c(-c2c[nH]c3ccc(Br)cc23)n1 | 23.7% | 53.1% | 45.2% | 44.9% | 35.1% | 23.1% | 48.4% | 39.8% | 12.7%
CC(=O)Nc1ccc(-c2cn(-c3cccc(C(=O)Nc4cc(C(F)(F)F)cc(C(F)(F)F)c4)c3)nn2)cn1 | -38.6% (active) | -25.7% (active) | -50.1% (active) | -10.4% (active) | -26.2% (active) | -44.3% (active) | -30.2% (active) | -25.4% (active) | -37.1% (active)
COc1cccc(-c2ccnc(/N=C(\N)Nc3ccc(S(=O)(=O)Nc4nc(C)cc(C)n4)cc3)n2)c1 | 100% | 92.7% | 100% | 111% | 97.3% | 80.4% | 114% | 98.5% | 101%
O=C1Nc2ccc(Cl)cc2/C1=C/c1ccc(OCc2ccc(Br)cc2F)cc1 | 80% | 41% | 34.2% | 18.6% | 3.32% (active) | 28.9% | 4.76% (active) | 43.1% | 63.5%
O=C1Nc2cc(Cl)ccc2/C1=C/c1ccc(OCc2ccc(Br)cc2F)cc1 | -47.2% (active) | -13.7% (active) | -48.2% (active) | -54.8% (active) | -79.9% (active) | -59% (active) | -46.4% (active) | 5.01% (active) | 10.3%
O=C1Nc2cc(Cl)ccc2/C1=C/c1cccc(OCc2ccccc2)c1 | -31.8% (active) | 11.3% | -26.7% (active) | 33.6% | 9.76% (active) | 9.35% (active) | 49.9% | 0.155% (active) | 5.59% (active)
